Assay results: PubChem BioAssay (NCATS)
Values joined by “and” are separate entries in the source; they are usually repeats but may differ in a detail not shown here. Equal values may be shown once. Results filed as inconclusive are left out. Where a call stands in place of a potency, no number is given. Some compounds were tested as several samples or in several runs, with calls that do not always agree. Active and inactive are the calls of the source. The call rests on the fitted dose curve; in most records, active means well fitted cell-killing curve with a large enough effect; inconclusive means small, poorly fitted or top-dose-only effect, or effect the other way; inactive means no such curve, though single readings can be large or run the other way.

Test: Viability qHTS for spleen associated tyrosine kinase inhibitor (SYKi) naive MV4-11 cells (AID 1963823); further: nearly all actives have a fitted effect of over 40% in size
Conditions: MV4-11 AML viability, CellTiter-Glo luminescence, 72 h; series mostly up to 45 µM
Description: Department of Medicine, Hematology/Oncology
University Hospital Frankfurt, Germany.
Trials have shown promising clinical activity of the selective SYK inhibitor entospletinib in patients with high expressing HOXA9/MEIS1 acute leukemias. As the development of resistance mechanisms is a common problem in the use of targeted drugs, we performed a chemical library screen to identify drug sensitivities in SYK inhibitor resistant AML cells. […] Glucocorticoids are potent immunosuppressants which work in part by inhibiting the transcription of cytokine genes.
Described herein is a viability screen to look for activity in the SYK inhibitor naive cell line against four NCATS compound libraries (MIPE 5.0, NPC, NPACT, and Kinase) totaling 11372 compounds. Active hits were reacquired for confirmation and further secondary assay testing.
SEQUENCE No. (e.g., 1, 2, 3, etc.); […] (e.g., Cells, Incubation, Reagent, etc.); VALUE; DESCRIPTION.
1; Media; 2uL; white, solid-bottom Corning assay plate.
2; Compounds; 23nL; Echo acoustic dispenser.
3; Cell; 5uL; 500 cells per well.
4: Incubation; 72hr; 37 C, 5% CO2, 95% humidity.
5; Reagent; 3uL; CellTiter-Glo reagent (Promega).
6; Incubation; 10min; room temperature.
7; Detection; Luminescence; ViewLux plate reader (PerkinElmer).
NOTES (numbers refer to Sequence numbers above
1. Quantitative high-throughput screening (qHTS) of small molecule compounds was conducted on naive SYKi MV4-11 cell line.
2. Twenty-three nanoliter of small molecule compounds were added to each assay plates using the Echo acoustic dispenser (Beckman Coulter).
3. Cells were seeded into the assay plates at a final density of 500 cells in 5uL of media per well using the Multi-drop Combi dispenser.
4. Plates were covered with stainless steel gasketed lids and incubated for 72 hours at standard cell culture conditions.
5. Viability was assessed by adding 3uL of CellTiter-Glo detection reagent (Promega).
6. Plates were covered with gasket lids and incubated for 10 minutes at room temperature.
7. Luminescence was measured on a ViewLux plate reader (PerkinElmer).
Potency means the concentration at half of the fitted maximal effect.

Compound | Potency | viability (% of control)
C=C1CCC2[C@](C)(CO)C(O)CC[C@]2(C)C1C/C=C1/C(=O)OCC1O (stereo not given in full) | 3.32 µM (active) | –
O=C1CN(/N=C/c2ccc([N+](=O)[O-])o2)C(=O)N1 | inactive | –
CC(=O)c1cc2c(cc1O)OC(C)(C)C=C2 | inactive | –
CC(C)(C)CC(C)(C)c1ccc(O)c(-n2nc3ccccc3n2)c1 | inactive | –
O=C1NS(=O)(=O)c2ccccc21 | inactive | –
CO[C@@H]1[C@@H](OC(N)=O)[C@@H](O)[C@H](Oc2ccc3c(O)c(NC(=O)c4ccc(O)c(CC=C(C)C)c4)c(=O)oc3c2C)OC1(C)C | inactive | –
NC(CO)(CO)CO | inactive | –
CC(C)C(=O)Nc1ncc(-c2cc(C(F)F)nn2-c2c(Cl)cccc2Cl)s1 | 18.6 µM (active) | –
CCn1nnc2c(N3CCOCC3)nc(-c3ccc(NC(=O)Nc4ccc(C(=O)N5CCN(C)CC5)cc4)cc3)nc21 | 20.6 nM (active) and 46.8 nM (active) | –
COc1ccc(C(=O)OC2C3C=COC(OC4OC(CO)C(O)C(O)C4O)C3C3(CO)OC23)cc1OC (stereo not given) | inactive | –
Nc1ncnc2nc(-c3ccc(N4CCOCC4)nc3)cc(-c3cccc(Br)c3)c12 | 4.68 µM (active) | –
O=C(c1ccc(F)cc1)C1CCN(CCn2c(=O)nc3n(c2=O)CCCC3)CC1 | inactive | –
N#Cc1cc(NC(=O)C(=O)O)c(Cl)c(NC(=O)C(=O)O)c1 | inactive | –
C[C@@H]1O[C@@H](O[C@H]2[C@H](OC(=O)[C@]34CCC(C)(C)C[C@H]3C3=CCC5[C@@]6(C)CC[C@H](O[C@@H]7O[C@H](C(=O)O)[C@@H](O)[C@H](O)[C@H]7O[C@@H]7O[C@H](CO)[C@H](O)[C@H](O)[C@H]7O)[C@@](C)(C=O)C6CC[C@@]5(C)[C@]3(C)C[C@H]4O)O[C@H](C)[C@H](O[C@@H]3O[C@H](C)[C@H](O)[C@H](O)[C@H]3O)[C@@H]2O)[C@H](O)[C@H](O)[C@H]1O[C@@H]1OC[C@@H](O)[C@H](O[C@@H]2O[C@H](CO)[C@@H](O)[C@H](O)[C@H]2O)[C@H]1O (stereo not given in full) | – | 5.74% [at 4.97 µM] (inactive)
CCN[C@@H]1C[C@H](N)[C@@H](O[C@H]2OC(CN)=CC[C@H]2N)[C@H](O)[C@H]1O[C@H]1OC[C@](C)(O)[C@H](NC)[C@H]1O | inactive | –
Nc1ncnc2c1ncn2CCNCCCCCO | inactive | –
COc1cc(C(=O)OC[C@H]2O[C@@H](OC(C)(C)C(=O)O)[C@H](O)[C@@H](O)[C@@H]2O)cc(OC)c1O | inactive | –
COc1ccc(C2CC(c3ccccc3)=NN2c2ccc(S(N)(=O)=O)cc2)cc1 (stereo not given) | 20.9 µM (active) | –
O=C1CSC(=O)N1C(CCc1ccncc1)COc1ccc(-c2cccc([N+](=O)[O-])c2)cc1 (stereo not given) | 7.42 µM (active) | –
CC(=O)Nc1ccc(C(=O)Nc2ccccc2N)cc1 | 5.63 µM (active) and 4.68 µM (active) | –

Compound | Potency | viability (% of control)
O=C(Nc1nnc(-c2ccco2)o1)c1cc(-c2ccccc2)nc2ccccc12 | 13.2 µM (active) | –
Cc1nnn(C)c1-c1cnc2c3ccc(C(C)(C)O)cc3n([C@H](c3ccccc3)C3CCOCC3)c2c1 | 0.0042 µM (active) | –
CN1C(N)=N[C@](C)(c2cc(NC(=O)c3ccc(F)cn3)ccc2F)CS1(=O)=O | inactive | –
C[C@@H]1O[C@@H](O[C@@H]2[C@@H](O)[C@H](O[C@H]3[C@H](O[C@H]4CC[C@@]5(C)C(CC[C@]6(C)C5CC=C5[C@@H]7CC(C)(C)CC[C@]7(C(=O)O[C@@H]7O[C@H](CO)[C@@H](O)[C@H](O)[C@H]7O[C@@H]7O[C@@H](C)[C@H](O[C@@H]8O[C@@H](C)[C@H](O)[C@@H](O)[C@H]8O)[C@@H](O)[C@H]7O)CC[C@]56C)[C@@]4(C)CO)O[C@H](C(=O)O)[C@@H](O)[C@@H]3O)O[C@H](CO)[C@H]2O)[C@H](O)[C@H](O)[C@H]1O (stereo not given in full) | – | 94% [at 9.25 µM] (inactive)
CC(=O)N[C@@H](Cc1ccc(O)cc1)C(=O)O | inactive | –
O=C1NC2CCCCN2C12CCN(CCCN1c3ccccc3CCc3ccc(Cl)cc31)CC2 (stereo not given) | 10.3 µM (active) | –
C[C@@H]1C(=O)O[C@H]2CC34[C@H]5C[C@@H](C(C)(C)C)C36[C@@H](OC(=O)[C@@H]6O)OC4(C(=O)O5)[C@]21O (stereo not given in full) | inactive | –
CC(C)Cn1cnc2c1c(=O)n(C)c(=O)n2C | inactive | –
Cc1cc2cc3c(C)cc(=O)oc3c(C)c2o1 | inactive | –
CCOC(=O)c1ccc(OC(=O)CCCCCN=C(N)N)cc1 | inactive | –
COc1cc(C[C@@]2(O)CO[C@@H](c3ccc(O[C@@H]4O[C@H](CO)[C@@H](O)[C@H](O)[C@H]4O)c(OC)c3)[C@H]2CO)ccc1O | inactive | –
COc1cccc(C(=O)N2CCN(C(=O)COc3cccc(C)c3)CC2)c1OC | inactive | –
C=CC(C)(C)c1[nH]c2ccccc2c1C[C@@H]1NC(=O)[C@H](C)NC1=O | inactive | –
CCOc1nc2cccc(C(=O)O)c2n1Cc1ccc(-c2ccccc2-c2nn[nH]n2)cc1 | inactive | –
CCCCOc1ccc(CC(=O)NO)cc1 | inactive and 14.8 µM (active) | –
COc1ccc(-c2nc(-c3cc(C(F)(F)F)cc(C(F)(F)F)c3)n(Cc3ccc(C(N)=O)cc3)c2-c2ccc(OC)cc2)cc1 | 7.31 µM (active) | –
CC(C)(O)/C=C/C(=O)[C@](C)(O)[C@H]1[C@H](O)C[C@@]2(C)[C@@H]3CC=C4[C@@H](C=C(O[C@@H]5O[C@H](CO)[C@@H](O)[C@H](O)[C@H]5O)C(=O)C4(C)C)[C@]3(C)C(=O)C[C@]12C | inactive | –
COc1nc(C)nc(Cl)c1NC1=NCCN1 | inactive | –
COc1cc(Nc2nc3c(s2)CCCC3c2ccccc2)ccc1-n1cnc(C)c1 (stereo not given) | – | 89.8% [at 9.25 µM] (inactive)
C[C@H]1CC[C@@]2(OC1)O[C@H]1CC3C4CC[C@H]5C[C@@H](O)[C@H](O)C[C@]5(C)C4=CC(=O)[C@]3(C)[C@H]1[C@@H]2C (stereo not given in full) | inactive | –
